# Assay results as given in PubChem BioAssay.
# Unmarked numbers belong to inactive results. How the calls were made is not given here.
# Molecular target: Pantothenate synthetase (Mycobacterium tuberculosis (strain ATCC 25618 / H37Rv)) (UniProt P9WIL5)
# Assay: Recombinant Mtb pantothenate synthetase (PanC) inhibitors, coupled enzyme, confirmatory (AID 375);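 further: 0% = full reaction with vehicle and 100% = no enzyme background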
# Settings: coupled enzyme assay; at 10 µM, hits give high values
# Pantothenate synthetase (Mycobacterium tuberculosis (strain ATCC 25618 / H37Rv)), sequence (P9WIL5 whole entry, looked up): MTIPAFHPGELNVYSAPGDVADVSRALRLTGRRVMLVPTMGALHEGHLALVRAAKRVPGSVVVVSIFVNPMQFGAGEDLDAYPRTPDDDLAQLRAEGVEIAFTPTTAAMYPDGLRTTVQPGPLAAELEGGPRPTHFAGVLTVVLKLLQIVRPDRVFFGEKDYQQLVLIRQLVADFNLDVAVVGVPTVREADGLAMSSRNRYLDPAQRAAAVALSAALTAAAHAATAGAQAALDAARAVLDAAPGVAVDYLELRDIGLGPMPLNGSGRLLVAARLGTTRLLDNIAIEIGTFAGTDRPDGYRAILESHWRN
row,Structure (SMILES),inhibition [%]
1,Cc1ccc(NC(=O)CSc2nnc(CSc3nc(C)cc(C)n3)n2Cc2ccco2)c(C)c1,0
2,CS(=O)(=O)N1CCN(CC2CC3C=CC2C3)CC1 (stereo not given),8
3,CCn1cc(C2Nc3ccccc3C(=O)N2O)c(C)n1 (stereo not given),0
4,S=c1[nH]c2ccc(Cl)cc2[nH]1,9
5,Cc1cc(C)c(C(=O)CSc2nnc(-c3ccccc3Br)o2)cc1C,2
6,COc1nc2ccc(C)cc2cc1-c1noc(-c2cccnc2)n1,4
7,O=C(Nc1cccc2ccccc12)c1cnccn1,0
8,Cn1ccnc1C(O)c1ccco1 (stereo not given),3
9,CCOc1ccccc1-n1c(SCC(=O)NCc2ccco2)nnc1-c1ccncc1,1
10,CCc1cc(=O)oc2c(CN3CCN(C)CC3)c(O)c(Cl)cc12,5
11,COCCn1c(SCC(=O)Nc2sc(C)c(C)c2C#N)nnc1C(C)C,0
12,CN(Cc1cnn(C)c1)C(=O)c1cc2ccccc2oc1=O,3
13,O=C(CN1C(=O)c2ccccc2S1(=O)=O)NCc1ccccc1Cl,0
14,Cc1cccc(NC(=O)CCCCCN2C(=O)c3ccccc3C2=O)n1,0
15,CCOC(=O)Cn1c(S(=O)(=O)Cc2ccccc2)nc2ccccc21,0
16,COc1ccc2c(c1)CCc1c(C(=O)NCc3cccnc3)noc1-2,0
17,CO/C([O-])=N/c1c[n+](-c2ccc(C)cc2)no1,0
18,CCn1c(CNc2ccc(OC)cc2)nnc1SCC(=O)c1ccc(OC)cc1,0
19,CCOC(=O)c1sc(NC(=O)CSc2nc3c(cc2C#N)CCC3)c(C#N)c1C,10
20,Cc1noc(/C=C/N(C)C)c1S(=O)(=O)N1CCCC(C(=O)NC2CCCCC2)C1 (stereo not given),8

row,Structure (SMILES),inhibition [%]
1,COc1cc(C)c(Br)cc1S(=O)(=O)N1CCOCC1,2
2,O=C(NCc1ccco1)C1Cc2ccccc2CN1S(=O)(=O)c1ccccc1F (stereo not given),1
3,COC(=O)C1CCN(C(=O)c2sc3nc(-c4ccc(F)cc4)cn3c2C)CC1,0
4,C1CNCCNCCNCCN1,0
5,CCN(CC)c1ccc2c(c1)CCCN2,3
6,O=C(Nc1nc2c(s1)CCCC2)C1COc2ccccc2O1 (stereo not given),0
7,Cc1onc(-c2ccccc2)c1C(=O)N1CCCSC1=Nc1ccccc1,6
8,CC(C)CCSc1nc2c(c(=O)[nH]c(=O)n2C)n1CCCc1ccccc1,0
9,CCc1cc(-c2[nH]ncc2-c2ccc3c(c2)OCO3)c(O)cc1O,0
10,Cc1ccc(C(=O)C2COC(=O)C2)cc1 (stereo not given),0
11,Cc1ccc(NC(=O)C2CCCN(S(=O)(=O)c3cnc[nH]3)C2)cc1C (stereo not given),11
12,COc1cc2c(C#N)c(N3CCOCC3)nc(N)c2c(N)n1,0
13,O=C(CSc1ncnc2ccccc12)N1CCN(c2ccccc2)CC1,0
14,Cn1c(SCc2ccc3c(c2)OCO3)nnc1-c1ccccc1,0
15,COC(=O)COc1ccc(C(=O)OC)cc1,2
16,CCOc1ccc2c(c1)n(CO)c(=S)n2CO,0
17,CCOC(=O)c1[nH]c2ccc(C)cc2c1N=C(C)N(C)C,11
18,O=S(=O)(c1ccccc1)N(Cc1nc(-c2ccccc2)no1)C1CCCCC1,0
19,COC(=O)c1c(NC(=O)c2ccc(S(=O)(=O)N3CCOCC3)cc2)sc2c1CCN(C)C2,0
20,CCC(=O)c1ccc(OCC(=O)N2CCc3cc(OC)c(OC)cc3C2)cc1,0
